Measurements reported in a collection of fitness landscapes (doi:10.1126/science.1257360).
Over roughly 140,000 sequences, “enrichment ratio after two sorts for PhoP signalling” has its median near 0; the highest 2% begin near 11. For the sample, the highest values were picked, then their nearest neighbours and some sequences at random.

B1: PhoQ; a variant is named by its letters at X, in order, P23837 (parent)
chain: MKKLLRLFFPLSLRVRFLLATAAVVLVLSLAYGMVALIGYSVSFDKTTFRLLRGESNLFYTLAKWENNKLHVELPENIDKQSPTMTLIYDENGQLLWAQRDVPWLMKMIQPDWLKSNGFHEIEADVNDTSLLLSGDHSIQQQLQEVREDDDDAEMTHSVAVNVYPATSRMPKLTIVVVDTIPVELKSSYMVWSWFIYVLSANLLLVIPLLWVAAWWSLRPIEALAKEVRELEEHNRELLNPATTRELTSLVRNLNRLLKSERERYDKYRTTLTDLTHSLKTPLXXLQXXLRSLRSEKMSVSDAEPVMLEQISRISQQIGYYLHRASMRGGTLLSRELHPVAPLLDNLTSALNKVYQRKGVNISLDISPEISFVGEQNDFVEVMGNVLDNACKYCLEFVEISARQTDEHLYIVVEDDGPGIPLSKREVIFDRGQRVDTLRPGQGVGLAVAREITEQYEGKIVAGESMLGGARMEVIFGRQHSAPKDE

Variants of: B1
Assay: enrichment ratio after two sorts for PhoP signalling (ratio (wild type AVST 3.29)); higher = more functional
Conditions: with PhoP (E. coli)

Row | Variant | enrichment ratio
1 | EYAS | ≤ 0.25
2 | LGCH | ≤ 0.25
3 | TLYV | 0.293
4 | LEIN | ≤ 0.25
5 | EYMV | ≤ 0.25
6 | RHQP | ≤ 0.25
7 | GIME | 13.3
8 | GICE | 6.08
9 | GNME | ≤ 0.25
10 | DICD | ≤ 0.25
11 | EHLY | ≤ 0.25
12 | FVVK | ≤ 0.25
13 | ASGR | ≤ 0.25
14 | ASSM | 19.3
15 | VRSM | ≤ 0.25
16 | ASSF | 11.3
17 | KSSF | ≤ 0.25
18 | ASQM | 2.47
19 | VGAL | 0.829
20 | GWCN | ≤ 0.25
21 | KYML | ≤ 0.25
22 | SNML | 15.9
23 | SYML | 0.252
24 | SGEL | ≤ 0.25
25 | SWML | ≤ 0.25
26 | TIML | 2.74

Row | Variant | enrichment ratio
27 | HEML | ≤ 0.25
28 | STML | 13.4
29 | NMML | ≤ 0.25
30 | SGML | 17.4
31 | SMML | 14.5
32 | AVQL | ≤ 0.25
33 | YNMI | 0.268
34 | IVRK | ≤ 0.25
35 | TQMH | 9.69
36 | IKMM | ≤ 0.25
37 | WGHD | ≤ 0.25
38 | SQFI | ≤ 0.25
39 | RPFT | ≤ 0.25
40 | SAKL | ≤ 0.25
41 | SAML | 16.5
42 | IIML | ≤ 0.25
43 | SRML | 4.3
44 | SCML | 11.2
45 | SPML | ≤ 0.25
46 | SIML | 6.65
47 | SSML | 23.6
48 | SLML | 7.15
49 | HYKH | ≤ 0.25
50 | GCEP | ≤ 0.25
51 | RQGY | ≤ 0.25
52 | FFWN | ≤ 0.25

Row | Variant | enrichment ratio
53 | FTWN | ≤ 0.25
54 | QTWN | 16.8
55 | QGWN | 16.6
56 | QLWN | ≤ 0.25
57 | FVWN | ≤ 0.25
58 | QTWI | 3.53
59 | QQNM | 16.3
60 | IQNM | ≤ 0.25
61 | QSWN | 21.4
62 | QQRM | ≤ 0.25
63 | QSQN | ≤ 0.25
64 | QVFE | ≤ 0.25
65 | EYFQ | ≤ 0.25
66 | FTGV | ≤ 0.25
67 | FFRA | ≤ 0.25
68 | LYHH | ≤ 0.25
69 | EIFG | ≤ 0.25
70 | TPWN | ≤ 0.25
71 | FCWL | ≤ 0.25
72 | QPWL | ≤ 0.25
73 | MAWL | 12
74 | MAWI | 8.24
75 | QRWL | ≤ 0.25
76 | FPWN | ≤ 0.25
77 | QQWN | 13.8
78 | MAWN | 23.5

Row | Variant | enrichment ratio
79 | NAWN | ≤ 0.25
80 | QSWL | 11.6
81 | KAWN | ≤ 0.25
82 | YELN | 2.61
83 | KINA | ≤ 0.25
84 | IDLY | ≤ 0.25
85 | SGPA | ≤ 0.25
86 | TVIM | ≤ 0.25
87 | ALLC | 1.19
88 | SWSV | ≤ 0.25
89 | LKFM | ≤ 0.25
90 | FEFH | ≤ 0.25
91 | QRYN | ≤ 0.25
92 | QRWN | ≤ 0.25
93 | QQWL | 11.7
94 | QIWN | 27.2
95 | QVWL | 1.05
96 | QIYN | 20.5
97 | QQRL | ≤ 0.25
98 | QQQL | ≤ 0.25
99 | QPWN | ≤ 0.25
100 | QQEL | ≤ 0.25
101 | QQNL | 14.9
102 | QEYN | ≤ 0.25
103 | LCAS | ≤ 0.25
104 | AWQV | ≤ 0.25

Row | Variant | enrichment ratio
105 | QRPC | ≤ 0.25
106 | IARV | ≤ 0.25
107 | HCSE | ≤ 0.25
108 | YKNC | ≤ 0.25
109 | HYGG | ≤ 0.25
110 | ESAV | 2.02
111 | LFIM | ≤ 0.25
112 | WQAC | ≤ 0.25
113 | MMIC | ≤ 0.25
114 | FQCG | 1.7
115 | TQCP | ≤ 0.25
116 | TQPI | ≤ 0.25
117 | DWCG | ≤ 0.25
118 | TQCA | 17.6
119 | TQCG | 14.9
120 | TQCE | 87.9
121 | TQAI | 3.21
122 | TQCS | 15.1
123 | TQIE | ≤ 0.25
124 | TQNE | ≤ 0.25
125 | TQCV | 10.8
126 | HAWL | ≤ 0.25
127 | SAVY | 1.85
128 | QKIT | ≤ 0.25
129 | GSFP | ≤ 0.25
130 | DITR | ≤ 0.25

Row | Variant | enrichment ratio
131 | PWHF | ≤ 0.25
132 | MSDL | ≤ 0.25
133 | NNLP | ≤ 0.25
134 | RETI | ≤ 0.25
135 | HCYR | ≤ 0.25
136 | RHMQ | ≤ 0.25
137 | WQYV | ≤ 0.25
138 | RTWF | ≤ 0.25
139 | FQCQ | ≤ 0.25
140 | TQQP | ≤ 0.25
141 | TQTH | 6.85
142 | TQCK | 1.24
143 | TQYS | 12.5
144 | SQYS | ≤ 0.25
145 | TQCI | 16
146 | TQEL | ≤ 0.25
147 | TQRL | ≤ 0.25
148 | TQCL | 12.5
149 | TQYK | ≤ 0.25
150 | TQCQ | 27.8
151 | WRPN | ≤ 0.25
152 | GCIS | 2.07
153 | PPWA | ≤ 0.25
154 | HQSY | ≤ 0.25
155 | RKAR | ≤ 0.25
156 | MEHS | ≤ 0.25

Row | Variant | enrichment ratio
157 | EHIP | ≤ 0.25
158 | WQCT | ≤ 0.25
159 | TQWA | 17.1
160 | TQYE | 35.7
161 | TQCT | 12.5
162 | TQSA | 19.8
163 | NQYE | ≤ 0.25
164 | RNCT | ≤ 0.25
165 | TQYI | ≤ 0.25
166 | HDSA | ≤ 0.25
167 | TQWI | 1.91
168 | TQSK | ≤ 0.25
169 | NVSA | ≤ 0.25
170 | GFAI | ≤ 0.25
171 | GLPN | ≤ 0.25
172 | GAFM | ≤ 0.25
173 | EVEQ | ≤ 0.25
174 | FEQI | ≤ 0.25
175 | YIWG | ≤ 0.25
176 | TQSI | 11.7
177 | TQTG | 5.83
178 | TQRK | ≤ 0.25
179 | WSSI | ≤ 0.25
180 | TEFF | 6.49
181 | MCRI | ≤ 0.25
182 | MEVE | ≤ 0.25

Row | Variant | enrichment ratio
183 | TEVE | 11.6
184 | TEYE | ≤ 0.25
185 | MELE | ≤ 0.25
186 | HPLE | ≤ 0.25
187 | TELE | 11.2
188 | RSQR | ≤ 0.25
189 | YMEV | ≤ 0.25
190 | GDTM | 4.42
191 | GDVI | 20
192 | GDIV | 8.68
193 | GDNY | ≤ 0.25
194 | GDVA | ≤ 0.25
195 | GDVM | 28.9
196 | GDYM | ≤ 0.25
197 | TDVI | 11.8
198 | LTVI | ≤ 0.25
199 | GDTV | 13.7
200 | GDDV | ≤ 0.25
201 | FDVI | ≤ 0.25
